Drawing on PubChem BioAssay (NCI), this text covers growth inhibition for 39 compounds.

The structures appear in SMILES notation. The panel holds about 79,000 compounds, 15% with a hit somewhere; the sample as a whole holds those more often. A number with no mark means an inactive call. Cut-off read from the data, not from the text of the source: active = growth inhibition above about 70%; inactive = the rest.

One experiment is described as follows: NCI Yeast Anticancer Drug Screen. Data for the cln2 rad14 strain (AID 165).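 Note: 0% = growth equal to vehicle treated cultures.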 The settings on record: S. cerevisiae cln2 rad14 strain, at 50.0 µM, stronger effect = higher value. Put shortly:
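Compounds are applied to the cln2 rad14 yeast strain, and growth is then compared with that of vehicle-treated cultures to give inhibition.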
With `COc1ccc(C(O)c2ccccc2)cc1` (stereo not drawn), the growth inhibition is -50.2%.

Regarding `CCN(CC)c1ccc2nc3ccc(=[N+](CC)CC)cc-3oc2c1`, the growth inhibition is -165%.

Turning to `CC(C)COC(=O)COC(=O)OCCOCCOC(=O)OCC(=O)OCC(C)C`, the growth inhibition is -26.9%.

In the case of `COc1cc(/C=C/C(=O)c2ccccc2)cc(OC)c1OC`, the growth inhibition was 34.5%.

Turning to `S=C(Nc1ccccc1)N1CCCCC1`, the growth inhibition is -39.3%.

Turning to `Nc1ccc(CC(=O)O)c(N)c1`, the growth inhibition is -6.25%.

Consider `CC1(O)OC(COc2ccc(Cl)cc2)COC1O` (stereo not drawn), for which the growth inhibition was 8.55%.

Turning to `O/N=C/c1ccc(O)cc1O`, the growth inhibition was -29.9%.

On to `C/C(=C\c1cc(Cl)ccc1OCC(=O)O)[N+](=O)[O-]`, for which the growth inhibition was 26.9%.

With `Nc1ccc(C(=O)c2ccc(N)c(Br)c2)cc1Br`, the growth inhibition was -77.9%.

On to `COC(=O)c1ccccc1Br`, for which the growth inhibition was -22.1%.

With `CC1SC(N)=NC1=O` (stereo not drawn), the growth inhibition is -2.15%.

Take `CCOC(=O)C(C#N)Cc1ccccc1` (stereo not drawn): the growth inhibition was -14.2%.

In the case of `CCCCCCCO`, the growth inhibition was 2.25%.

Take `COc1cc2c3cc1Oc1c(OC)c(OC)cc4c1C(Cc1ccc(O)c(c1)Oc1ccc(cc1)CC3N(C)CC2)N(C)CC4` (stereo not drawn): the growth inhibition was 6.9%.

With `Cc1ccc(Cl)cc1N1C(=O)CC(Sc2ccccc2N)C1=O` (stereo not drawn), the growth inhibition was 8.65%.

On to `c1ccc(Sc2ccccc2)cc1`, for which the growth inhibition is -63.6%.

Regarding `C#C[C@H]1CCCCCC1O` (stereo partly drawn), the growth inhibition was 14.4%.

In the case of `CCOC(=O)c1coc(C(=O)OCC)c1C(=O)OCC`, the growth inhibition was -3.05%.

Turning to `O=C1NC(=O)C2C(=O)NC(=O)C1C21CCc2ccccc21` (stereo not drawn), the growth inhibition is -4.25%.

Turning to `CN(C)C(C)(C)CC(C)(C)C`, the growth inhibition was 4.85%.

`O=C(NCO)c1ccccc1`: the growth inhibition is 7.75%.

On to `NC(N)=Nc1cc2ccccc2c2ccccc12`, for which the growth inhibition was -14%.

As for `CCOC(=O)Nc1cc2c(c(N)n1)N=C(c1ccccc1)CO2`, the growth inhibition was 16.5%.

With `CC(C)CCCC(=O)O`, the growth inhibition was 27.8%.

Consider `O=C(CCl)Nc1ccc2c(c1)C(=O)c1ccc(NC(=O)CCl)cc1C2=O`, for which the growth inhibition was 1.7%.

For `COc1cc(C2c3cc4c(cc3C3OC(=O)C2C3CO)OCO4)cc(OC)c1OC` (stereo not drawn), the growth inhibition was 6.25%.

`NCC(=O)CCC(=O)O`: the growth inhibition is -4.95%.

On to `COC(=O)c1ccc(C(C)C)cc1`, for which the growth inhibition was 16.1%.

Turning to `CN(C)CCN(C)CC(C)(C)C(=O)/C=C/c1ccc(Cl)cc1`, the growth inhibition was -2.65%.

Regarding `Cc1cc2nc(CO)[nH]c2cc1C`, the growth inhibition was 7.55%.

Turning to `Oc1ccc(O)cc1`, the growth inhibition was -22.6%.

For `COc1cc(OC)c2ccc(=O)oc2c1`, the growth inhibition is 6.75%.

Consider `Cc1cc(NC(=O)CSCC(=O)O)no1`, for which the growth inhibition is 7.8%.

As to `O=C1Cc2ccccc2C(=O)O1`, the growth inhibition was -22.1%.

On to `COC(=O)c1cc(-c2ccc(Cl)c(Cl)c2)[nH]c(=O)c1C#N`, for which the growth inhibition is 21.7%.

For the compound `CC12CC3CC1C(C(=O)O2)C3C(=O)O` (stereo not drawn), the growth inhibition is 5.85%.

For the compound `O=C(c1ccccc1)C1CCC1`, the growth inhibition is -17.5%.

For the compound `CC(=O)OCC1CCCO1` (stereo not drawn), the growth inhibition was -44.1%.

Another experiment can be described thus: NCI Yeast Anticancer Drug Screen. Data for the bub3 strain (AID 167). The settings on record: S. cerevisiae bub3 mutant strain, at 50.0 µM, stronger effect = higher value. Put shortly:
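In this screen, a yeast mutant lacking normal mitotic checkpoint function is challenged with compound. Relative growth versus vehicle gives the inhibition value.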
In the case of `COc1ccc(C(O)c2ccccc2)cc1` (stereo not drawn), the growth inhibition was -28.1%.

In the case of `CCN(CC)c1ccc2nc3ccc(=[N+](CC)CC)cc-3oc2c1`, the growth inhibition was -246%.

As to `CC(C)COC(=O)COC(=O)OCCOCCOC(=O)OCC(=O)OCC(C)C`, the growth inhibition is 26.1%.

For the compound `COc1cc(/C=C/C(=O)c2ccccc2)cc(OC)c1OC`, the growth inhibition was -18.1%.

For `S=C(Nc1ccccc1)N1CCCCC1`, the growth inhibition is 2.4%.

In the case of `Nc1ccc(CC(=O)O)c(N)c1`, the growth inhibition is 4.6%.

As for `CC1(O)OC(COc2ccc(Cl)cc2)COC1O` (stereo not drawn), the growth inhibition was -9.7%.

Take `O/N=C/c1ccc(O)cc1O`: the growth inhibition was 17.9%.

For the compound `C/C(=C\c1cc(Cl)ccc1OCC(=O)O)[N+](=O)[O-]`, the growth inhibition was 40.8%.

`Nc1ccc(C(=O)c2ccc(N)c(Br)c2)cc1Br`: the growth inhibition was 43.3%.

As for `COC(=O)c1ccccc1Br`, the growth inhibition was -3.75%.

Take `CC1SC(N)=NC1=O` (stereo not drawn): the growth inhibition was -7.5%.

On to `CCOC(=O)C(C#N)Cc1ccccc1` (stereo not drawn), for which the growth inhibition was -1.6%.

On to `CCCCCCCO`, for which the growth inhibition is -14.7%.

With `COc1cc2c3cc1Oc1c(OC)c(OC)cc4c1C(Cc1ccc(O)c(c1)Oc1ccc(cc1)CC3N(C)CC2)N(C)CC4` (stereo not drawn), the growth inhibition is 8.1%.

With `Cc1ccc(Cl)cc1N1C(=O)CC(Sc2ccccc2N)C1=O` (stereo not drawn), the growth inhibition is 30.8%.

On to `c1ccc(Sc2ccccc2)cc1`, for which the growth inhibition is -7.95%.

In the case of `C#C[C@H]1CCCCCC1O` (stereo partly drawn), the growth inhibition was -6.75%.

`CCOC(=O)c1coc(C(=O)OCC)c1C(=O)OCC`: the growth inhibition was 4.6%.

Turning to `O=C1NC(=O)C2C(=O)NC(=O)C1C21CCc2ccccc21` (stereo not drawn), the growth inhibition was -41.9%.

Take `CN(C)C(C)(C)CC(C)(C)C`: the growth inhibition was 17.3%.

Take `O=C(NCO)c1ccccc1`: the growth inhibition is 13.9%.

On to `NC(N)=Nc1cc2ccccc2c2ccccc12`, for which the growth inhibition is -3%.

With `CCOC(=O)Nc1cc2c(c(N)n1)N=C(c1ccccc1)CO2`, the growth inhibition was 14.8%.

Consider `CC(C)CCCC(=O)O`, for which the growth inhibition is -2.95%.

In the case of `O=C(CCl)Nc1ccc2c(c1)C(=O)c1ccc(NC(=O)CCl)cc1C2=O`, the growth inhibition was -21.2%.

Regarding `COc1cc(C2c3cc4c(cc3C3OC(=O)C2C3CO)OCO4)cc(OC)c1OC` (stereo not drawn), the growth inhibition is -19.5%.

With `NCC(=O)CCC(=O)O`, the growth inhibition was -0.85%.

With `COC(=O)c1ccc(C(C)C)cc1`, the growth inhibition was 0.3%.

For `CN(C)CCN(C)CC(C)(C)C(=O)/C=C/c1ccc(Cl)cc1`, the growth inhibition is 19.7%.

Take `Cc1cc2nc(CO)[nH]c2cc1C`: the growth inhibition is -5.65%.

Consider `Oc1ccc(O)cc1`, for which the growth inhibition was -0.85%.

In the case of `COc1cc(OC)c2ccc(=O)oc2c1`, the growth inhibition was 38.5%.

Turning to `Cc1cc(NC(=O)CSCC(=O)O)no1`, the growth inhibition was -7.8%.

For `O=C1Cc2ccccc2C(=O)O1`, the growth inhibition was -5.15%.

Consider `COC(=O)c1cc(-c2ccc(Cl)c(Cl)c2)[nH]c(=O)c1C#N`, for which the growth inhibition is -21.9%.

Turning to `CC12CC3CC1C(C(=O)O2)C3C(=O)O` (stereo not drawn), the growth inhibition was -7.2%.

In the case of `O=C(c1ccccc1)C1CCC1`, the growth inhibition was 7.95%.

On to `CC(=O)OCC1CCCO1` (stereo not drawn), for which the growth inhibition was 19.6%.
